High-throughput results: PubChem BioAssay, National Center for Advancing Translational Sciences (NCATS)
Nrf2 activator – Nrf2 pathway activation; AREc32 ARE-luciferase reporter (MCF7-derived line), luminescence, 24 h; Potency, µM (series often up to 46.1 µM), for inactives: top-dose activation, most hits filed as activators; 0.31% of 410,000 active; AID 624171; also: potency is read from the fitted curve at half-maximal effect; % of control where 0% means no effect; nearly all actives have a fitted effect of over 65% in size
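ARE-driven firefly luciferase activity in AREc32 cells measured after a 24 hr compound exposure at 37 deg C, using Steady-Glo reagent and a 30 min room-temperature hold.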
Nrf2 block – Nrf2 pathway inhibition; Potency, µM (doses to about 46 µM), for the others: at the highest dose activity change, negative = inhibition, usual class: inhibitors; A549 ARE-Fluc reporter, luciferase luminescence, 18-24 h; 2.1% of 360,000 active; AID 504444; also: potency is read from the fitted curve at half-maximal effect; % is scaled to controls: 0 for no effect and ±100 for the full control effect; nearly all actives have a fitted effect of over 60% in size
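Two sequential reads on A549 ARE_Fluc cells exposed to compound for 18-24 h: a CellTiter-Fluor fluorescence read for viability, then a luciferase luminescence read for Nrf2/ARE activity.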
A549 tox-1 – A549 cytotoxicity, counter-screen for Nrf2 inhibitors | A549 ARE-Fluc cells, CellTiter-Fluor viability, 18-24 h | Potency, µM (titrated, usually from 46 µM), without a hit: at the top dose activity change, negative = cytotoxicity, usual class: inhibitors | 0.16% of 390,000 active; also: potency is read from the fitted curve at half-maximal effect; % is scaled to controls: 0 for no effect and ±100 for the full control effect
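A549 ARE-Fluc cells in 5% FBS OPTI-MEM, 5000 cells/well, rested 2 h then exposed to compounds in concentration-response for 18-24 h at 37 °C. Viability by CellTiter-Fluor fluorescence (Ex 405/Em 525) after 30 min; luciferase luminescence (BugLite, 15 min, RT) read afterwards.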
CCT chaperon mod – modulators of cytosolic chaperonin (CCT/TRiC) activity; 0.3% of 360,000 active; activity change, % (test concentration not listed), hits read low; purified chaperonin ATPase assay, HTRF ADP detection, 30 min; in the data active = activity change below about -30%; also: % is scaled to controls: 0 for no effect and ±100 for the full control effect
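TRiC at 40 or 20 nM final (batch-dependent) in 30 mM Tris pH 7.4, 100 mM KCl, 5 mM MgCl2, 1 mM DTT, with compound at single 76 uM and 10 uM ATP, 30 min at 37 deg C. ADP detected by HTRF Transcreener, 665/615 ratio.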
TCR act – activates T cell receptor signaling; Potency, µM (series often up to 9.22 µM), inactives show top-dose activation of IL-2 secretion, hits mostly activators; 330,000 tested, under 10 active; primary human leukocytes, anti-CD3, IL-2 HTRF, 48 h; also: % of control where 0% means no effect
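Primary human leukocytes receive a-CD3 beads and test compound and are incubated 48 hr. Secreted IL-2 is then assayed by HTRF, measuring 665nm acceptor emission after 320nm excitation of the europium donor.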
A-T KAP1 phos – candidate therapy for ataxia-telangiectasia; 0.19% of 320,000 active; F2112 A-T fibroblasts, KAP-1 phosphorylation AlphaLISA; neocarzinostatin DNA damage 30 min before lysis; AID 485349; Potency, µM (top dose mostly 57.5 µM), inactives show top-dose activation, usual class: activators; also: potency is read from the fitted curve at half-maximal effect; % of control where 0% means no effect; nearly all actives have a fitted effect of over 45% in size
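hTERT-immortalized A-T patient fibroblasts (F2112), 500 cells/well in OPTI-MEM, 1% FBS, got compounds for 60 min, then NCS for 30 min at 37C. Lysates were then assayed for phospho-KAP-1 by AlphaLISA (anti-pKAP1 donor, anti-KAP1 acceptor beads), 6 hr at 25C.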
FLuc enzyme inh – blocks purified firefly luciferase in Nrf2 counterscreen. shares compounds with Nrf2 block. purified firefly luciferase, luminescence inhibition. Potency, µM (series often up to 57.5 µM), without a hit: at the highest dose activity change, negative = inhibition, most hits filed as inhibitors. 4% of 1,400 active; also: potency is read from the fitted curve at half-maximal effect; % is scaled to controls: 0 for no effect and ±100 for the full control effect; nearly all actives have a fitted effect of over 65% in size
Target sequence (P08659 whole entry, looked up): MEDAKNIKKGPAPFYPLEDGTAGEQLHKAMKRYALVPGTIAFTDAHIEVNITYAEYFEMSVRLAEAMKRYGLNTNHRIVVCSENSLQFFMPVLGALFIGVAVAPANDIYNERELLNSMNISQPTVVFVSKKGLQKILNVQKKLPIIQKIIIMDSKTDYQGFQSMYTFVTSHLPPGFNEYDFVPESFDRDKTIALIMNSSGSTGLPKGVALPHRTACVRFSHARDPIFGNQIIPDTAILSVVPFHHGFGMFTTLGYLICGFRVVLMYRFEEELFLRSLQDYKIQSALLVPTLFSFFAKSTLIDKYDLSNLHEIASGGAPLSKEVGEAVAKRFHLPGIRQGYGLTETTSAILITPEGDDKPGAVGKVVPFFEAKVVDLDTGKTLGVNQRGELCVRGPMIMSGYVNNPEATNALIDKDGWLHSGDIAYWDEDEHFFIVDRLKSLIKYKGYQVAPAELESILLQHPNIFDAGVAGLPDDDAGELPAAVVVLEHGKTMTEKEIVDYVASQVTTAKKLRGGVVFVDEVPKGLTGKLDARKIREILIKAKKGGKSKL
A549 tox-2 – A549 cytotoxicity, Nrf2 inhibitor counterscreen; AID 720523; shares compounds with Nrf2 block; A549 ARE-Fluc cells, cytotoxicity counterscreen; Potency, µM (doses to about 46.1 µM), inactives show top-dose activity change, negative = cytotoxicity, actives largely listed as inhibitors; 2% of 1,400 active;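 also: potency is read from the fitted curve at half-maximal effect; cells exposed to compounds for 18 to 24 hours; % is scaled to controls: 0 for no effect and ±100 for the full control effect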
Nrf2 ARE inh – confirmation of Nrf2 inhibitors in A549 ARE reporter cells | shares compounds with Nrf2 block | A549 ARE-firefly luciferase reporter, luminescence | Potency, µM (titrated, usually from 46.1 µM), without a hit: top-dose activity change, negative = inhibition, usual class: inhibitors | 74% of 1,400 active; also: potency is read from the fitted curve at half-maximal effect; % is scaled to controls: 0 for no effect and ±100 for the full control effect; nearly all actives have a fitted effect of over 65% in size
* = called active by the depositor; ? = inconclusive; · = no result given; [ ] = dose if it differs, or a comment. An excerpt weighted towards active compounds, which were near 2.6% of everything screened. Unless noted, calls follow the shape of the dose curve; as a rule, active = well fitted curve in the direction sought with a large enough effect; inconclusive = small, poorly fitted or top-dose-only effect, or another doubt; inactive = no such curve, though single readings can be large; an effect the other way counts as inactive or inconclusive.

SMILES | Nrf2 activator | Nrf2 block | A549 tox-1 | CCT chaperon mod | TCR act | A-T KAP1 phos | FLuc enzyme inh | A549 tox-2 | Nrf2 ARE inh
CC(=NNC(=S)N1CC2CCC(CC2)C1)c1nccs1 | 6% | 1.5µM* | ? | -3 | 1% | · | 19µM* | ? | 2.9µM*
Nc1ncnc2c1ccn2[C@@H]1O[C@H](CO)[C@@H](O)[C@H]1O | -1% | 3.7µM* | ? | 1 | 8% | · | -2% | ? | 0.65µM*
C[n+]1ccc(-c2ccccc2)c2ccccc21 | 1% | 1.5µM* | -15% | -32* | 3% | 5% | 0% | -1% | ·
CN(C)c1ccc(C(=O)N/N=C/C23CC[C@@H](O)CC2(O)CC[C@@H]2[C@@H]3CCC3(C)C(C4=CC(=O)OC4)CCC23O)cc1 (some centres undefined) | -5% | 5.8µM* | ? | 0 | -2% | 2% | 1% | ? | 3.7µM*
CC(=O)N1C[C@H](O)C[C@H]1C(=O)O | 0% | -9% | 1% | -5 | 0% | ? | · | · | ·
CCCOP(=O)(c1ccc(N(C)C)cc1)C(O)c1ccc(Cl)cc1Cl (centres undefined) | 2% | ? | -5% | 1 | -2% | 10% | · | · | ·
C[C@@H]1C[C@@H]([C@H](O)CC2CC(=O)NC(=O)C2)C(=O)[C@@H](C)C1 | -3% | 0.58µM* | ? | -1 | -1% | 9% | -11% | -29% | 5.8µM*
CCOC(=O)c1ccc(NC(=O)Nc2cc3c(cc2N2CCCCC2)n(CC)c(=O)n3CC)cc1 | 5% | ? | -12% | · | · | · | · | · | ·
O=C(N1CCCCCC1)N1CC1 | 0% | 6% | -7% | 1 | -3% | · | · | · | ·
O=C(Nc1cccc(Cl)c1)N1C[C@H]2C[C@@H](C1)c1cccc(=O)n1C2 | -1% | 5% | 10% | -1 | 0% | -2% | · | · | ·
CC12CC[C@H]3[C@@H](CCC4(O)C[C@H](O)CCC34/C=N/NC(=O)c3ccccc3F)C1(O)CCC2C1=CC(=O)OC1 (some centres undefined) | 4% | 9.2µM* | -25% | -2 | -4% | -5% | -10% | ? | 12µM*
CCC(=NC(C)c1ccccc1)c1c(O)n(C)c(=O)n(C)c1=O (centres undefined) | 3% | 5.8µM* | -16% | -1 | 4% | 4% | 2% | -8% | 7.3µM*
CN1CC=C(c2c[nH]c3ccccc23)CC1 | 0% | 1.8µM* | ? | 0 | -5%[46.1 µM] | -3% | 1% | -11% | 16µM*
O=C1CN=C(c2ccccc2Cl)c2cc(Cl)ccc2N1Cc1cccc(Cl)c1 | 0% | · | ? | · | · | · | · | · | ·
C[C@]12CCC3C(CC[C@H]4CC(O)CC[C@]34C)C1CC/C2=N/NC(=O)c1ccncc1 (some centres undefined) | 0% | ? | -5% | 1 | 14% | -11% | · | · | ·
CCc1cccc(NC(=O)c2ccc(NC(=O)N3CCSc4ncccc43)cc2)c1 | 5% | ? | -10% | · | · | · | · | · | ·
COc1cc2c(cc1OC)C1C(=O)c3ccc4c(c3OC1CO2)CC(C(C)C)O4 (centres undefined) | 4% | 0.092µM* | -7% | -2 | -1% | · | -1% | -16% | 0.058µM*
CC1=CC2OC3CC4OC(=O)C=CC=CC(C(C)O)OCC(O)C(C)CC(=O)OCC2(CC1O)C4(C)C31CO1 (centres undefined) | -2% | 0.058µM* | · | -1 | -4% | · | -13% | · | 0.052µM*
O=[N+]([O-])c1ccc(CN2CC=C(c3ccccc3)CC2)cc1 | 0% | ? | -2% | 1 | 8% | 0% | · | · | ·
O=C(c1cc(F)ccc1F)C1CCCN(Cc2cccc(Cl)c2)C1 (centres undefined) | 0% | 13% | 14% | 0 | -5% | 18% | · | · | ·
COc1ccc(N2CCN(Cc3nc4ccccc4[nH]3)CC2)cc1 | 3% | 1% | 3% | 0 | -4% | -6% | · | · | ·
CC(=O)OC[C@]12CCC(C)=C[C@H]1O[C@@H]1[C@H](O)[C@@H](OC(C)=O)[C@@]2(C)[C@]12CO2 | -2% | 0.018µM* | ? | 2 | 6% | 19% | 0% | -9% | 2.6µM*
c1ccc2c(c1)-c1cccc3cccc-2c13 | 0% | -3% | 1% | 0 | 4% | ? | · | · | ·
CC1=C/C(=N\NC(=S)NCCc2ccccc2)CC(C)(C)C1 | 5% | ? | 4% | -2 | 4% | -5% | · | · | ·
CC(=O)OC1(C)CC(C)C(=O)C(C(O)CC2CC(=O)NC(=O)C2)C1 (centres undefined) | -6% | 0.058µM* | ? | 0 | 1% | · | 1% | -2% | 5.2µM*
CC(Oc1ccc(Br)cc1)C(=O)N(Cc1nc(-c2ccccc2)no1)C(C)C (centres undefined) | 0% | ? | -21% | · | · | · | · | · | ·
CC1=C(N2CC2)C(=O)C(CO)=C(N2CC2)C1=O | -3% | 0.52µM* | 9.2µM* | -2 | 2% | · | 2% | -10% | 1.6µM*
CCC(=NCCc1c[nH]c2ccccc12)c1c(O)n(C)c(=O)n(C)c1=O | 3% | 9.2µM* | ? | -1 | -1% | 7% | 2% | -1% | ·
